Values without a mark were called inactive. No rule for the calls is given here.
How the values were obtained:
[1] = test system: Botulinum neurotoxin type F light chain protease (Clostridium botulinum); assay: Clostridium botulinum type F light chain protease inhibitors, microsphere substrate cleavage, validation (AID 588459); conditions: multiplex microsphere protease substrate cleavage assay, flow cytometry; at 10 µM; active compounds read high
[2] = target: Botulinum neurotoxin type A (Clostridium botulinum) (UniProt P0DPI0); assay: BoNT/A light chain protease inhibitors, biochemical, multiplex microsphere flow cytometry, validation set (AID 588460); conditions: at 10 µM, active compounds read high
Botulinum neurotoxin type A (Clostridium botulinum), sequence (P0DPI0 whole entry, looked up): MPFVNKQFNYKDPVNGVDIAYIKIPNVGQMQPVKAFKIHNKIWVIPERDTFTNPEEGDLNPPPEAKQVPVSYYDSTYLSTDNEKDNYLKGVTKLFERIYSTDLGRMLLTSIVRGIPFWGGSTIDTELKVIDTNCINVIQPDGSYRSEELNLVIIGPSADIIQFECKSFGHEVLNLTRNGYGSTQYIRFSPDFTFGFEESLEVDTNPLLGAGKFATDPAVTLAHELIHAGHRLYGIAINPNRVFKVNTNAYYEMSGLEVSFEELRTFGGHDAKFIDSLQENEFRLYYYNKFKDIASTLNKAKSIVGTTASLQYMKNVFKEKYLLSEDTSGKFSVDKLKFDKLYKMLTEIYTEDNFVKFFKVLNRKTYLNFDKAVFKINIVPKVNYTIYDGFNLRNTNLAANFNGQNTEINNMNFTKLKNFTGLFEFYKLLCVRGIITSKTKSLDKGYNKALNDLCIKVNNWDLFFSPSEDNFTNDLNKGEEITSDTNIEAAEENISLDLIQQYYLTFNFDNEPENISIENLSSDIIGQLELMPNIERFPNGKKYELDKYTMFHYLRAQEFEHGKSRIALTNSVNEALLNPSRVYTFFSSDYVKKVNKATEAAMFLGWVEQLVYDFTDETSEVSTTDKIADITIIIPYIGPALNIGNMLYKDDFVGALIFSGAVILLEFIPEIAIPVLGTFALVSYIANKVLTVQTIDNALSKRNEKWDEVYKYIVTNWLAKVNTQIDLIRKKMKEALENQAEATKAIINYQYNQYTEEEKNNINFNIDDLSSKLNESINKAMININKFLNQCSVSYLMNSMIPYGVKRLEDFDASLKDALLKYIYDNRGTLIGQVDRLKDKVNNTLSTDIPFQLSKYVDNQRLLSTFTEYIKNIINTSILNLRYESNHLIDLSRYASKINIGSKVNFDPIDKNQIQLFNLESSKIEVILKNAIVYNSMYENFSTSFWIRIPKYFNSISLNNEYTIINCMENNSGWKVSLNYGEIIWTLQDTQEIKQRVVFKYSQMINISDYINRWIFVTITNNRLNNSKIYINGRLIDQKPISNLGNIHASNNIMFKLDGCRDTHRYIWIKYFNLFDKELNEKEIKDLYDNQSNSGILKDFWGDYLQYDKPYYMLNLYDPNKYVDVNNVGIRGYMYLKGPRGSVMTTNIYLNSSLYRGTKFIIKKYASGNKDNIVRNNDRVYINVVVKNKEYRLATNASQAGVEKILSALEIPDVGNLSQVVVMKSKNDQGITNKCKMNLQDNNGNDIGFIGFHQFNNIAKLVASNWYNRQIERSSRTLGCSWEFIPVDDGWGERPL

[3] = target: Lethal factor (Bacillus anthracis) (UniProt P15917); assay: Bacillus anthracis lethal factor inhibition, microsphere flow cytometry protease assay, validation at 10 µM (AID 588461); conditions: multiplex microsphere protease cleavage assay, active compounds read high
Lethal factor (Bacillus anthracis), sequence (P15917 whole entry, looked up): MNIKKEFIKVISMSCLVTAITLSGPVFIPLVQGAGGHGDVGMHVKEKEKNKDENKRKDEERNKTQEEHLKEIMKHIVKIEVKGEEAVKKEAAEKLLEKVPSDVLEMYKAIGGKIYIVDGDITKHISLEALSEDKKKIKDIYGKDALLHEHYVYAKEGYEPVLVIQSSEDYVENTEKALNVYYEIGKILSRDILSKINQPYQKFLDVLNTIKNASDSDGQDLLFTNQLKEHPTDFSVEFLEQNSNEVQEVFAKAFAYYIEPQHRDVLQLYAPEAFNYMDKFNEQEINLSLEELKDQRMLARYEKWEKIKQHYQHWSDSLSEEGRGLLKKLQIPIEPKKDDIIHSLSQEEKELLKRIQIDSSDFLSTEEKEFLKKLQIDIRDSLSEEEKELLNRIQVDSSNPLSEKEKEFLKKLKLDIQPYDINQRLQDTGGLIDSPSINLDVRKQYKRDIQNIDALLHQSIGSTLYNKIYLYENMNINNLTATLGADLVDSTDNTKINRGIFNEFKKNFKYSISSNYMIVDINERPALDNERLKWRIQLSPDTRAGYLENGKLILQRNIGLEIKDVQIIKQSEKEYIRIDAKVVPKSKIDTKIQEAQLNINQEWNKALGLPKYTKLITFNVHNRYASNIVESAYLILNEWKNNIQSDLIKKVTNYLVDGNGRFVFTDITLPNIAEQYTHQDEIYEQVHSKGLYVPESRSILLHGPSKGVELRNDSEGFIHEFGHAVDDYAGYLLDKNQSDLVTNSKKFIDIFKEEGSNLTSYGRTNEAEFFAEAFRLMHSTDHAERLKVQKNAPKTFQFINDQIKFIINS

Structure (SMILES) | inhibition [1] [%] | inhibition [2] [%] | inhibition [3] [%]
C#C[C@]1(O)CC[C@H]2[C@@H]3CCC4=CC(=O)CC[C@@H]4[C@H]3CC[C@@]21CC | -0.6 | -1.3 | 
CC(N=C(NC#N)Nc1ccncc1)C(C)(C)C (configuration not stated) | 0.4 | 2.3 | 
COc1c2occc2c(OC)c2c(=O)cc(C)oc12 | -0.3 | -1.1 | 4.5
CCNC(=O)c1sc2cc(C)ccc2c1Cl | 2.4 | -1.2 | -1.4
COC(=O)CSc1nc2ccc(N)cc2s1 | 2.6 | -1 | 1.5
CC(C)C[C@H]1C(=O)N2CCC[C@H]2[C@]2(O)O[C@](NC(=O)[C@@H]3C=C4c5cccc6[nH]c(Br)c(c56)CC4N(C)C3)(C(C)C)C(=O)N12 (some centres not stated) | 5.1 | 1.3 | -5.6
CNC[C@H](O)c1cccc(O)c1 | 1.5 | 2.2 | 
CC1=C/C(=N\N=C2\NC(=O)C(CC(=O)Nc3ccccc3F)S2)CC(C)(C)C1 (configuration not stated) | -1.1 | 0.8 | 2.8
c1ccc(CNc2ncnc3nc[nH]c23)cc1 | -7.5 | -1.3 | -4.8
O=C(O)c1ccc(C(=O)C(=O)c2ccccc2)cc1 | 1.6 | 1.8 | -6.8
N/C(=N\OC(=O)c1ccc(Br)o1)c1ccccn1 | -0.2 | -0.3 | 0.7
O=C(/C=C/c1ccccc1)/C=C/c1ccccc1 | 0.8 | 0.3 | 1.5
COc1ccc(-c2c(C)c3ccc(OCC(C)=O)cc3oc2=O)cc1 | -3.2 | -0.4 | 1.2
O=C(/C=C/c1ccc(Cl)cc1)NCCc1ccccc1 | -4 | 0.4 | 2.3
C#C[C@]1(O)CC[C@H]2[C@@H]3CCc4cc(OC)ccc4[C@H]3CC[C@@]21C | 0.9 | 0.4 | -5.2
CCCCC/C=C\C[C@H](O)/C=C/c1cccc(C[C@H](O)CCCCO)n1 | 2.3 | 1.9 | -6.2
Cn1cnc2c1c(=O)n(CC(O)CO)c(=O)n2C (configuration not stated) | -0.3 | 0 | -1.4
O=C(COc1ccc(F)cc1)OCCN1CCOCC1 | 1.8 | -1 | -5.2
Cc1cn([C@H]2C[C@H](N=[N+]=[N-])[C@@H](CO)O2)c(=O)[nH]c1=O | 2.4 | 0.2 | -2.8
CCCCCC(=O)O[C@]1(C(C)=O)CC[C@H]2[C@@H]3CCC4=CC(=O)CC[C@]4(C)[C@H]3CC[C@@]21C | 1.9 | 1.3 | -1.6
N=C1C(c2ccccc2)=C(O)CN1CCCO | -2.6 | -1.3 | -5
Cn1cc(/C=C/C(=O)c2ccccc2)c2ccccc21 | -4.2 | -0.5 | -5.4
Cn1c(=O)c2c(ncn2CC(O)CO)n(C)c1=O (configuration not stated) | 2.3 | 1 | 2
CCOc1ccc(NC2OC(C)C(O)C(O)C2O)c([N+](=O)[O-])c1 (configuration not stated) | 3.1 | -0.7 | 11.5
CCS(=O)(=O)Nc1cc(OC)c(OC)cc1Cc1nccc2cc(OC)c(OC)cc12 | 0.2 | 0.4 | -0.6
Cc1cc(=O)c2c(O)c(O)ccc2o1 | 1.8 | 2.5 | -0.2
COc1ccc2[nH]c(=O)c(CN(C(=O)c3ccco3)C(C)C)cc2c1 | 0.1 | 1 | 2.1
COc1cc(C(=O)Nc2ccc(N(C)C)cc2)c([N+](=O)[O-])cc1OC | -2.4 | -0.2 | -19.3
CCNC(=O)C(Cc1ccccc1)NC(=O)OCc1ccccc1 (configuration not stated) | 0.3 | -1.4 | 5.5
C[C@H]1O[C@H]1P(=O)(O)O | -0.1 | 1.1 | -2

— PubChem BioAssay
